Compound activity as filed in PubChem.
NPC1 promoter act: qHTS Assay for NPC1 Promoter Activators; Huh7 NPC1 promoter luciferase reporter, 24 h; Potency, µM (highest dose often 9.22 µM), without a hit: at the top dose activation, hits mostly activators; 320,000 compounds, 2.4% hits; AID 485313, 2010; further: % of control where 0% means no effect; nearly all actives have a fitted effect of over 60% in size
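Luminescence read-out of NPC1 promoter-driven luciferase in stably transfected Huh7 cells; compounds delivered in DMSO and left 24 h at 37C, 5% CO2, qHTS titration format.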
FLuc counter: qHTS profiling assay for firefly luciferase inhibitor/activator using purifed enzyme and Km concentrations of substrates (counterscreen for miR-21 project) | Luciferin 4-monooxygenase (Photinus pyralis), P08659 | purified FLuc, Km substrates, luminescence inhibition | Potency, µM (titrated, usually from 57.5 µM), for inactives: top-dose activity change, negative = inhibition, most hits filed as inhibitors | 360,000 compounds, 6.9% hits | AID 588342, 2011;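 further: plate controls were vehicle for no effect and reference inhibitor for full effect; nearly all actives have a fitted effect of over 55% in size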
Target sequence (P08659 whole entry, looked up): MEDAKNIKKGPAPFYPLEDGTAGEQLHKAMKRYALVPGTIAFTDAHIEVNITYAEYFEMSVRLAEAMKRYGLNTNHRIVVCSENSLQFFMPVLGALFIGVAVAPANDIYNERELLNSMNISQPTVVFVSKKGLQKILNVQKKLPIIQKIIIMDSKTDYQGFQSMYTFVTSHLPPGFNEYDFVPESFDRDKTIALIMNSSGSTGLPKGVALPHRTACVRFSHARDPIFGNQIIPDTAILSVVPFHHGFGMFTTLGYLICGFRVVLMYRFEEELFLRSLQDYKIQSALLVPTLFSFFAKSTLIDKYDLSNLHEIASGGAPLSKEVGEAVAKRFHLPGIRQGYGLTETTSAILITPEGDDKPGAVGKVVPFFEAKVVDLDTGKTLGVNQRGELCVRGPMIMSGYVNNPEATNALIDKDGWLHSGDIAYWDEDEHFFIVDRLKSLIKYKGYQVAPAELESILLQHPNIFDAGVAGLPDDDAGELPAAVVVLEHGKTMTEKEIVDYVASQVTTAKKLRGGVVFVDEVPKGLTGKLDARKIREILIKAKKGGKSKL
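Purified P. pyralis luciferase (10nM final) with 10uM D-luciferin and 10uM ATP (Km levels) in 50mM Tris acetate pH 7.5, 10mM Mg acetate, 0.01% Tween-20, 0.05% BSA; qHTS 6-point titration, ~60 µM downward; luminescence read.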
SMN2 splice up: qHTS Assay for Enhancers of SMN2 Splice Variant Expression. 210,000 compounds, 2.8% hits. AID 1458, 2008. HEK293 SMN2-luciferase splicing reporter, luminescence, 30-36 h. Potency, µM (highest dose often 46.1 µM), without a hit: at the highest dose activity change, positive = activation, hits mostly activators; further: % of control where 0% means no effect; nearly all actives have a fitted effect of over 55% in size
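HEK293 cells carry an SMN2 […]–luciferase reporter in which exon 7 inclusion puts luciferase in frame. Cells were plated 10-12 h before compound addition, then incubated 30-36 h at 37C. ONE-Glo luminescence was read; sodium butyrate at 4.5 mM final served as control.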
Rab9 promoter act: qHTS Assay for Rab9 Promoter Activators | Huh7 Rab9 promoter-luciferase reporter, luminescence, 24 h | Potency, µM (top dose mostly 9.22 µM), for inactives: at the highest dose activation, negative = inhibition, actives largely listed as activators | 320,000 compounds, 2.8% hits | AID 485297, 2010; further: % of control where 0% means no effect; nearly all actives have a fitted effect of over 60% in size
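Cell-based reporter: Huh7 stable for Rab9 promoter-driven luciferase, plated in reduced-serum medium with 10% FBS at 1500 cells/well, compound-treated 24 h at 37 °C, luminescence read after 10 min reagent.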
ELG1 genotoxic: qHTS screen for small molecules that induce genotoxicity in human embryonic kidney (HEK293T) cells expressing luciferase-tagged ELG1. HEK293T ELG1-luciferase reporter, luminescence, 16 h. Potency, µM (top dose mostly 46 µM), for inactives: top-dose activity change, positive = activation, hits mostly activators. 330,000 compounds, 1.3% hits; further: % of control where 0% means no effect; nearly all actives have a fitted effect of over 60% in size
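DMSO vehicle served as control against compound-treated ELG1-luciferase HEK293T cells; exposure lasted 16 hr at 37 °C and 5% CO2, followed by ONE-Glo luminescence detection after 30 min.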
uPA surface inh: qHTS for Inhibitors of Cell Surface uPA Generation; cell surface uPA generation assay, qHTS; 330,000 compounds, 0.31% hits; AID 540303, 2011; Potency, µM (doses to about 38.3 µM), without a hit: at the top dose activity change, negative = inhibition, hits mostly inhibitors; active means well fitted inhibition curve with a large enough effect; inconclusive means small, poorly fitted or top-dose-only effect; inactive means no such curve, though single readings can be large or run the other way; tested in mouse RAW 264.7 cells; further: on the % scale 0 is the no-effect control and ±100 the full control effect; nearly all actives have a fitted effect of over 55% in size
* = called active by the depositor; ? = inconclusive; / = not tested or not shown; [ ] = another dose, or the depositor's remark. An excerpt weighted towards active compounds, which were near 7.3% of everything screened. Unless noted, the call rests on the fitted dose curve; in most records, active means well fitted curve in the direction sought with a large enough effect; inconclusive means small, poorly fitted or top-dose-only effect, or another doubt; inactive means no such curve, though single readings can be large; an effect the other way counts as inactive or inconclusive. Potency means the concentration at half of the fitted maximal effect.

SMILES	NPC1 promoter act	FLuc counter	SMN2 splice up	Rab9 promoter act	ELG1 genotoxic	uPA surface inh
COc1ccc(-c2ccc(SCC(=O)N3c4ccccc4CC3C)nn2)cc1OC (stereo not given)	11.5%	4.26µM*	?	-2.2%	-4.4%	?
COC(=O)c1ccc(CNC(=O)CSC2=NCCS2)cc1	-1.1%	-6.5%	8.6%	0.2%	-3.1%	-1.6%
Cc1c(C(=O)OC2CCCCC2)[nH]c2c1C(=O)CC(c1ccc(C(C)(C)C)cc1)C2 (stereo not given)	/	6.8%	15.3%	/	/	/
CCCCCC(CC(=O)O)C(=O)O (stereo not given)	/	/	9.7%	/	/	/
CCNC(=O)CN(Cc1ccccc1)S(=O)(=O)c1ccccc1	-0.3%	8.1%	0.3%	0.4%	23.1µM*	-2.2%
Oc1oc(-c2ccccc2)nc1/C=N/c1nccs1	2.1%	12µM*	?	11.7%	2.1%	1.4%
CCCC(=O)Nc1ccc(NC(=O)c2ccco2)c(OC)c1	?	15.1µM*	?	?	?	-4.9%
CCCN1CCC(=O)N([C@H](CSc2ccccc2)CC(C)C)CC1	3.16µM*	21.3µM*	/	3.16µM*	?	-27.4%
CC(C)(c1cc(Br)c(OCC(Br)CBr)c(Br)c1)c1cc(Br)c(OCC(Br)CBr)c(Br)c1 (stereo not given)	/	/	-7.1%	/	/	/
CC(C)Cn1c(N)c(C=O)c(=O)[nH]c1=O	-3.5%	-1.1%	15.2%	1.2%	-1.4%	-4.2%
CCOc1ccc2nc(SCC(=O)N(C)C)[nH]c2c1	3.98µM*	19µM*	23.5%	3.55µM*	16.4µM*	-2.0%
Cc1nnc(SCC(=O)c2cc(C)n(C3CC3)c2C)s1	2.24µM*	12µM*	25.1µM*	2µM*	?	-1.0%
O=C(COc1ccc(Cl)cc1Cl)NN1C(=O)C2C3C=CC(C3)C2C1=O (stereo not given)	-8.8%	3.3%	/	-0.4%	-0.4%	2.0%
NC(=O)CSc1ncnc2c1oc1ccccc12	3.5%	-0.8%	-29.3%	-2.3%	15.3%	-2.0%
CC(/C=C/c1ccc2c(c1)OCO2)=N/NC(=O)c1cccnc1	3.2%	?	?	-1.1%	-2.7%	-1.7%
COc1ccc(OC)c(C2Nc3nc4ccccc4n3C(C)=C2C(=O)Nc2ccc(C)cc2C)c1 (stereo not given)	-7.0%	5.8%	7.94µM*	-6.3%	1.3%	/
O=C(c1ccco1)N1CCN(c2ncnc3c2oc2ccccc23)CC1	-1.7%	23.9µM*	4.0%	1.9%	?	0.8%
CC1(C)CC(=O)C(N=Nc2ccc(OC(F)F)cc2)=C(O)C1	-0.6%	16.9µM*	-15.5%	3.0%	?	-0.7%
COC(=O)c1ccc(NC(=O)c2cn(-c3cccc(C)n3)cn2)cc1	3.7%	3.1%	-11.6%	-0.3%	3.2%	-5.0%
O=C(OCc1nnc(-c2ccccc2)o1)c1cccc(-n2cnnn2)c1	0.6%	4.5%	/	7.7%	4.0%	1.2%
COc1ccc(C(=O)CC(=O)c2ccc(OC)cc2)cc1	18.7%	19µM*	/	15.2%	6.5%	4.0%
CCc1ccc(-n2nc(CO)c(C(=O)NCc3ccccc3Cl)n2)cc1	/	?	1.2%	/	/	/
Cc1onc(-c2ccccc2)c1C(=O)NC(=S)Nc1sc2c(c1C#N)CCCC2	-5.2%	?	-27.9%	-0.6%	0.4%	3.6%
O=C1COc2ccc(-c3csc(NCC4CCCO4)n3)cc2N1 (stereo not given)	5.1%	16.9µM*	-23.5%	27.0%	10.6%	6.5%
Cc1ccc(-n2c(C)cc(C(=O)CSc3n[nH]c(N)n3)c2C)cc1	25.7%	9.53µM*	-34.5%	20.4%	0.7%	/
SMILES	NPC1 promoter act	FLuc counter	SMN2 splice up	Rab9 promoter act	ELG1 genotoxic	uPA surface inh
CCOC(=O)Nc1ccc2c(C)cc(=O)oc2c1	?	15.1µM*	14.1µM*	?	18.4µM*	/
CCc1nn2c(=O)cc(COC(=O)CNC(=O)COc3ccc(C)cc3)nc2s1	/	-3.6%	/	/	/	/
Cc1ccc2c(c1)cc1c(=O)[nH]ncn12	?	21.3µM*	-5.4%	?	?	-8.2%
COc1ccc(/C(C)=N/N2CCCCC2)c(O)c1	5.1%	9.53µM*	/	18.4%	6.8%	17.8%
O=C(c1cc(COc2ccc(F)cc2F)on1)N1CCN(C2CCCC2)C(=O)C1	4.8%	3.3%	/	9.0%	3.8%	-1.1%
Nc1nc(-c2ccc(F)cc2)cs1	12.6%	?	-2.6%	?	?	1.2%
Cc1cccc(C2NC(c3cccc(C)c3)C([N+](=O)[O-])C(C)(C)C2[N+](=O)[O-])c1 (stereo not given)	-4.3%	7.3%	-18.0%	-3.1%	-2.0%	7.6%
Cc1ccc(CNC(=O)c2ccc3c(c2)N(Cc2cccc(C)c2)C(=O)CS3)cc1	/	-3.3%	0.1%	/	/	/
Nc1[nH]c(N=NC(=O)c2ccccc2)c2ccccc12	1.78µM*	4.78µM*	2.82µM*	1.12µM*	?	-0.5%
C=CCn1c(=O)c(C(=O)Nc2ccccc2S(N)(=O)=O)c(O)c2ccccc21	2.51µM*	?	/	3.16µM*	?	2.1%
COc1ccc(C(=O)Nc2ccc(OC)c(OC)c2)cc1	?	12µM*	11.2µM*	?	?	/
O=C(O)[C@@H]1CN[C@@H](C(=O)O)C1	/	/	-0.6%	/	/	/
Cc1ccccc1-c1nc2scc(CCNS(=O)(=O)c3ccccc3)n2n1	/	-11.7%	/	/	/	/
Cc1ccccc1NC(=O)COC(=O)C1C2CC3OC(=O)C1C3C2 (stereo not given)	-6.4%	-9.6%	/	4.1%	-2.1%	-2.1%
FC(F)c1nnc2c(Cl)cc(C(F)(F)F)cn12	-7.4%	2.9%	4.4%	-1.7%	1.3%	/
O=C(/C=C/c1c(F)cccc1Cl)Nc1ncccn1	2.82µM*	15.1µM*	14.1µM*	2.51µM*	?	-1.3%
Cc1ccc(-n2c(=O)c3c4c(sc3n(CC(=O)Nc3cccc(Cl)c3)c2=O)CCCCC4)cc1C	/	-5.1%	-8.2%	/	/	/
Cc1ccc(NC(=O)c2ccccc2Br)cc1S(=O)(=O)N(C)C	3.3%	?	17.9%	13.3%	-0.1%	-1.5%
CSc1ccc(NC(=O)Nc2cc(C)ccn2)cc1	0.501µM*	0.301µM*	1.58µM*	0.447µM*	?	-5.4%
O=C(O)c1cc(-c2ccco2)nc2cc3ccccc3cc12	15.8%	8.49µM*	/	22.3%	10.0%	-4.9%
O=C(Cc1ccccc1)Nc1nc(-c2cccs2)cs1	25.3%	19µM*	-6.7%	20.2%	4.4%	-0.4%
Cc1ccc(CNc2ncnc3onc(C)c23)cc1	/	-1.3%	/	/	/	/
